High-throughput results (PubChem BioAssay)
Rows were chosen to be rich in hits. Some 3.3% of all compounds tested hit in one or more screens of this group.
HNF4A DNA FP: change in binding of human HNF4 alpha to DNA. HNF4a-FITC DNA binding, fluorescence polarization, 1 h. activity change, % at 10 µM. 360,000 compounds, 0.3% hits. AID 1224865; in the data active = activity change above about 30%, passing the limit was not always enough
Target sequence (P41235 whole entry, looked up): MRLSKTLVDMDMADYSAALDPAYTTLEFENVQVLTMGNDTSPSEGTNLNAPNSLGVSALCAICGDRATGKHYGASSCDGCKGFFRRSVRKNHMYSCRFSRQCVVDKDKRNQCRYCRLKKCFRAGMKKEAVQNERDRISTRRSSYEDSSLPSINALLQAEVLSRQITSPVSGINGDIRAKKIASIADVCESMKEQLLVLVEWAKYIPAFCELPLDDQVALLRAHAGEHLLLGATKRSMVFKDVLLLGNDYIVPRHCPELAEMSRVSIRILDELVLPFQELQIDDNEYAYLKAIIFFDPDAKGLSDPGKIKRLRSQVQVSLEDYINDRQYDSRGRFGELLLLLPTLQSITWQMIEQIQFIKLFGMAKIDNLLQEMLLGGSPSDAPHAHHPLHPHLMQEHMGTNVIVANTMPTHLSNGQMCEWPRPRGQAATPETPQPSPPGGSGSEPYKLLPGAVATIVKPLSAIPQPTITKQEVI
TPT1 inhibitor: blocks Candida albicans tRNA 2'-phosphotransferase; recombinant caTPT1, FP RNA substrate dephosphorylation; inhibition, % at 5 µM; 300,000 compounds, 0.81% hits; AID 1962;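 active = inhibition above the mean of all tested compounds plus 3 SD, set per screening campaign, cut at about 24% in these data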
CTSL1 counter: cathepsin L1 inhibition, PFM18AAP counter-screen | 300,000 compounds, 0.49% hits | AID 1906 | inhibition, % at 5.96 µM | recombinant F. hepatica cathepsin L1, Z-Leu-Arg-MCA fluorescence;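 active = inhibition above the mean of all tested compounds plus 3 SD, set per screening campaign, cut at about 17% in these data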
PHOSPHO1 inh: PHOSPHO1 (human) inhibition; Q8TCT1; recombinant PHOSPHO1, absorbance phosphatase assay; inhibition, % at 13.3 µM; 290,000 compounds, 1.1% hits; AID 1565; in the data active = inhibition above about 60%
Rpn11 inh: Rpn11 (human) deubiquitinase inhibition; 360,000 compounds, 0.59% hits; O00487; AID 588493; inhibition, % at 20 µM; human 26S proteasome, Ub4-pepOG fluorescence polarization; 20S core pre-blocked with epoxomicin;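 active = inhibition at 20 µM, scaled to each plate's controls, above about 33%, limit read from the data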
NRP1-CendR mod: alters CendR peptide binding to human NRP-1; inhibition, % at 25 µM; 360,000 compounds, 0.85% hits; FAM-RPARPAR peptide binding to NRP-1, fluorescence polarization;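 active = inhibition or corrected inhibition above about 18%, plus a signal ratio from 0.5 to 1.5, limit read from the data, passing the limit was not always enough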
Large screens that a line does not name were inactive.

CC(C)(C)c1ccc(C(=O)c2cn[nH]c2-c2ccccc2O)cc1	none
CCNS(=O)(=O)c1ccc(OC)c(C(=O)NC2CCCCC2)c1	none
CSc1cccc(CN2CCC(n3nccc3NC(=O)C3CC3)CC2)c1	PHOSPHO1 inh 64
N/C(=N\OC(=O)c1ccc(Cl)cc1)c1ccccn1	NRP1-CendR mod 19.8
Cc1ccnc(N2C(=O)c3cccc4c([N+](=O)[O-])ccc(c34)C2=O)c1	NRP1-CendR mod 36
Nc1nn(-c2cccc(F)n2)cc1-c1ccccc1	HNF4A DNA FP 39.2 (no result: TPT1 inhibitor, CTSL1 counter)
CCC(C(=O)NC1CCCCCC1)n1nc(C)c2c(C)n(-c3ccccc3)nc2c1=O (centres undefined)	PHOSPHO1 inh 64.7
CCN(CC(=O)NCc1ccc(Cl)cc1)C(=O)CSc1ccc(Br)cc1	none
O=C(CSc1nc(-c2ccc(F)cc2)nc2ccc(F)cc12)Nc1cccc(C(=O)O)c1	none
Cc1ccc(C(=O)C(C)OC(=O)Cn2c(C)csc2=O)cc1 (centres undefined)	none
Cc1ccc(C(=O)N/C(=C\c2sccc2C)C(=O)NCc2ccco2)cc1	NRP1-CendR mod 39
C=C1CCN([C@H](C(=O)O)C(C)C)S(=O)(=O)c2ccccc21	NRP1-CendR mod 36 (no result: PHOSPHO1 inh)
Cc1nc2sc(C(c3ccco3)N3CCN(c4ccc(F)cc4)CC3)c(O)n2n1 (centres undefined)	none
CN1CCN(C(=O)CCN2C(=O)/C(=C\c3ccc(F)cc3)SC2=S)CC1	none (no result: TPT1 inhibitor, CTSL1 counter, PHOSPHO1 inh)
CCOC(=O)C(Cc1ccccc1)NC(=O)Cn1nnc(-c2ccccc2)n1 (centres undefined)	HNF4A DNA FP 38.5
O=C(NCCN1CCN(c2ccccc2)CC1)Nc1cccc(Cl)c1	none
COc1ccc(/C=N/N=C2/CC(C)(C)Cc3n[nH]c(=O)cc32)cc1	NRP1-CendR mod 49.6
COC(=O)c1ccc2c(C)c(C(C)(C)O)[nH]c2c1	none
COC(=O)C1CCCN1S(=O)(=O)c1ccc([N+](=O)[O-])cc1 (centres undefined)	CTSL1 counter 53
COc1cc(/C=N/NC(=O)C(=O)NCc2ccco2)cc(Br)c1O	PHOSPHO1 inh 85
N=c1c2c(n(Cc3ccc(F)cc3)c3c1CCC3)CCCC2	NRP1-CendR mod 24.5
Cc1ccccc1-n1c(SCC(=O)N2CCC(C(=O)O)CC2)nnc1-c1ccncc1	none
CCOC(=O)N1CCN(C(=O)C2CCC(=O)N(CCCc3ccccc3)C2)CC1 (centres undefined)	PHOSPHO1 inh 61 (no result: TPT1 inhibitor, CTSL1 counter)
O=[N+]([O-])c1ccc(O)c(/C=N/n2cnc3ccccc32)c1	none
OCCC1CN(Cc2cnn(-c3ccc(F)cc3)c2)CCN1Cc1ccsc1 (centres undefined)	PHOSPHO1 inh 60.1
N#C/C(=C/c1ccc(N2CCCCC2)o1)C(=O)Nc1ccc2ccccc2c1	none (not shown: TPT1 inhibitor, CTSL1 counter, Rpn11 inh)
Cc1ccc(-c2nnc(SCC(=O)N3CCOCC3)nc2-c2ccc(C)cc2)cc1	PHOSPHO1 inh 68
O=C(CC(c1ccccc1)c1ccccc1O)NCc1ccccc1 (centres undefined)	CTSL1 counter 18
C=CCNc1nnc(SC2CC(=O)N(c3ccc(OC)cc3)C2=O)s1 (centres undefined)	PHOSPHO1 inh 92.8
NC(=O)c1ccccc1N/C=C1\CCCCC1=O	none
CC[C@@H](C)[C@H](NC(=O)OC(C)(C)C)c1nnc(S(=O)(=O)Cc2cc(C)ccc2C)o1	CTSL1 counter 76.3
CCOC(=O)C(C)Sc1nc2ccccc2c(=O)n1CC (centres undefined)	NRP1-CendR mod 42
Cc1nc(S/C(=C/c2ccc(-c3ccc(Cl)cc3)o2)C(=O)O)n[nH]1	NRP1-CendR mod 36
Cc1ccc(C)c(N2CCN(S(=O)(=O)c3cc4c(cc3C)NC(=O)CO4)CC2)c1	none
O=S1(=O)CC(O)C(NCCO)C1 (centres undefined)	PHOSPHO1 inh 65
COc1ccccc1NC(=O)c1cc(C(=O)Nc2ccccc2OC)cc([N+](=O)[O-])c1	none
CCOC(=O)c1cnn2c(C)cc(-c3ccccc3)nc12	HNF4A DNA FP 53
Cc1onc(-c2ccccc2)c1C(=O)N1CCN(c2ncccn2)CC1	none
COc1ccc(Br)cc1/C=N/N1C(=O)CSC1=S	none
Cc1ccccc1Nc1ccc2nonc2c1[N+](=O)[O-]	none (no result: TPT1 inhibitor, CTSL1 counter)
CC(=O)c1ccc(OC(=O)CN2C(=O)c3ccccc3C2=O)cc1	none
O=C(Cn1cnc2ccccc2c1=O)N1CCc2ccccc2C1	PHOSPHO1 inh 62.9
CN(CCc1ccccc1)C1CCCN(S(=O)(=O)CC(F)(F)F)C1 (centres undefined)	CTSL1 counter 19.4
CC12CCCC(=O)C1CCC(=Cc1ccco1)C2=O (centres undefined)	none (no result: TPT1 inhibitor, CTSL1 counter, PHOSPHO1 inh)
CC1Cc2ccccc2N1Cc1nc2cc(Cl)ccc2c(=O)[nH]1 (centres undefined)	none
CCc1ccc(-c2nc(CN3CCC(C(=O)NCc4ccccc4OC)CC3)c(C)o2)cc1	PHOSPHO1 inh 77
COC(=O)c1ccc(NC(=O)CS(=O)(=O)Cc2ccccc2)cc1	none
CCOC(=O)CCC(NC(=O)c1ccccc1C(=O)NC(CCC(=O)OCC)C(=O)OCC)C(=O)OCC (centres undefined)	PHOSPHO1 inh 65
Cc1cc(/C=C2/C(=N)N3C(c4ccccc4)=CSC3=NC2=O)c(C)n1-c1ccc(Cl)cc1	none (no result: TPT1 inhibitor, CTSL1 counter, PHOSPHO1 inh)
O=C(NNC(=O)c1cncc(Br)c1)c1ccncc1	none (no result: TPT1 inhibitor, CTSL1 counter, PHOSPHO1 inh)
CC(CCc1ccccc1)NC(=O)c1ccc(C(=O)NC(C)CCc2ccccc2)cc1 (centres undefined)	none
Cc1nonc1CN(C)C(=O)c1ccc(OC2CCN(C(=O)c3cccnc3)CC2)cc1	none
O=C1c2cccc3cccc(c23)C(=O)C1(O)O	CTSL1 counter 18, NRP1-CendR mod 54 (no result: PHOSPHO1 inh)
CC1(C)Cc2cccc(OCC(=O)Nc3ccccc3C(F)(F)F)c2O1	HNF4A DNA FP 40
Cc1sc2nc(CSC(C)C(=O)Nc3ccccn3)[nH]c(=O)c2c1C (centres undefined)	none (no result: TPT1 inhibitor, CTSL1 counter, PHOSPHO1 inh)
COc1ccccc1Nc1nnc(SCC(=O)N2CCCC2=O)s1	PHOSPHO1 inh 61.3
Cc1cc(C)nc(Sc2ccc(/C=C(\C#N)C(=O)Nc3ccccc3)o2)n1	HNF4A DNA FP 71.3
Nn1c(SCC(=O)NCCCc2ccccc2)nnc1-c1cccnc1	none
CNc1oc(-c2ccc(C)cc2)nc1P(=O)(c1ccccc1)c1ccccc1	none
COc1cc(OC)c(CN2CCC(CO)(CCOc3ccccc3)CC2)c(OC)c1	PHOSPHO1 inh 64
Cc1ccc(C)c(C(O)c2ncc(-c3ccc4ccccc4c3)[nH]2)c1 (centres undefined)	none (no result: TPT1 inhibitor, CTSL1 counter, PHOSPHO1 inh)
CCN1CCN(C(=O)/C=C/c2ccc(C(C)C)cc2)CC1	CTSL1 counter 17 (no result: PHOSPHO1 inh)
C/C(CC(=O)NC12CC3CC(CC(C3)C1)C2)=N\NC(=O)c1ccc(C)cc1	none
Nn1c(COc2cccc(Br)c2)nnc1SCC(=O)N1CCc2ccccc2C1	PHOSPHO1 inh 82
CC(=O)Nc1ccc(S(=O)(=O)NCCc2ccccn2)cc1	none (not shown: Rpn11 inh)
